{"source": "PubChem BioAssay (NCI)", "note": "Where “and” joins values, the source holds several entries; their conditions need not be identical. Identical values can stand only once. Compounds without any hit were thinned out: in the full panel of roughly 83,000, 20% have a hit.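 Interpretation: 100, growth as untreated; towards 0, rising growth inhibition; 0, no net growth; 0 to -100, cell death. Compounds scoring below 10 were considered active.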 Calls of active or inactive are those of the source."}
{"tested_on": "MDA-MB-468 breast", "test": "NCI-60 one-dose screen, 48 h (100 = growth as untreated, 0 = no growth, -100 = all killed)", "details": "10 µM unless noted"}
{"smiles": "O=C(Nc1ccccc1O)c1ccc(CNc2ccnc(C(F)(F)F)c2)cc1", "growth": "90.7% (inactive)"}
{"smiles": "Oc1ccc2cc(Br)ccc2c1-c1c(O)ccc2cc(Br)ccc12", "growth": "90.9% (inactive)"}
{"smiles": "CCOC(=O)C1OC1c1ccccc1", "note": "(stereo not drawn)", "growth": "106% (inactive)"}
{"smiles": "CCOC(=O)c1c(N)c(C#N)cn1Cc1ccc(Cl)cc1Cl", "growth": "45.2% (inactive)"}
{"smiles": "CCN1C(=O)N(CC)C2SC(N/N=C/c3ccc(F)cc3)=NC21", "note": "(stereo not drawn)", "growth": "36.8% (inactive)"}
{"smiles": "Cc1ccc(S(=O)(=O)c2nc(-c3ccccc3)oc2Sc2nc3ccccc3s2)cc1", "growth": "52.1% (inactive)"}
{"smiles": "CC(=O)OCc1nc(C#N)c(N(C)C)o1", "growth": "94.1% (inactive)"}
{"smiles": "CC1OC(n2c3ccccc3c3c4c(c5c6ccccc6[nH]c5c32)C(=O)N(CCN2CCCC2)C4=O)CC(O)C1O", "note": "(stereo not drawn)", "growth": "26.2% (inactive)"}
{"smiles": "COc1ccc(-c2nc3cc(C(=O)NC4CCCCC4)ccc3n2C2CCCCC2)cc1", "growth": "109% (inactive)"}
{"smiles": "COc1cc(CNC(=O)/C=C/c2ccccc2)ccc1OCC(=O)NO", "growth": "92.5% (inactive)"}
{"smiles": "CCCCCN(CCCCC)C(C)C(O)c1ccc2cc(Cl)c3ccccc3c2c1", "note": "(stereo not drawn)", "growth": "91% (inactive)"}
{"smiles": "CCCCNNC(=O)c1ccc(Br)cc1", "growth": "60.1% (inactive)"}
{"smiles": "O=C(/C=C/C=C/c1ccc2c(c1)OCO2)N1CCCCC1", "growth": "106% (inactive) and 105% (inactive)"}
{"smiles": "CCOC(=O)CCCC(=O)OCC", "growth": "116% (inactive)"}
{"smiles": "OC(c1ccc(F)c(C(F)(F)F)c1)c1cnccc1NC1CCCCC1", "note": "(stereo not drawn)", "growth": "9.9% (active)"}
{"smiles": "COc1cnc2c(c1)C(=O)c1c-2n(CCCNC2=NCCS2)c(=O)c2cc([N+](=O)[O-])ccc12", "growth": "-39% (active)"}
{"smiles": "C=C1C(=O)O[C@H]2[C@H]1CC/C(COC(=O)CCSCCC(=O)OC/C1=C/CC[C@@]3(C)O[C@H]3[C@H]3OC(=O)C(=C)[C@@H]3CC1)=C\\CC[C@@]1(C)O[C@@H]21", "growth": "-23.6% (active)"}
{"smiles": "C#Cc1ccc(NC(=O)c2ccc(/C=C/C(=O)c3nccn3C)cc2)c(F)c1", "growth": "32.3% (inactive)"}
{"smiles": "C#C[C@]1(O)CC[C@H]2[C@@H]3CC=C4c5sc(Nc6cc(C)cc(C)c6)nc5CC[C@]4(C)[C@H]3CC[C@@]21C", "growth": "-11.3% (active)"}
{"smiles": "CC(C)C/C=C/C=C/C(=O)N[C@@H](CC(N)=O)C(=O)N[C@@H]1C(=O)N[C@H](c2ccc(O)cc2)C(=O)N[C@H](CCCN)C(=O)N[C@H]([C@@H](C)O)C(=O)N[C@H](c2ccc(O)cc2)C(=O)N[C@H](c2ccc(O)cc2)C(=O)N[C@H]([C@H](C)O)C(=O)N[C@H](Cc2ccccc2)C(=O)N[C@H](CCCN)C(=O)N[C@H](c2ccc(O[C@H]3O[C@@H](CO)[C@@H](O)[C@@H](O)[C@H]3O[C@@H]3O[C@H](CO)[C@H](O)[C@H](O)[C@@H]3O)cc2)C(=O)N[C@H]([C@H](C)O)C(=O)N[C@H](c2ccc(O)cc2)C(=O)NCC(=O)N[C@H](CC(C)C)C(=O)N[C@H](C)C(=O)N[C@H](c2ccc(O)c(Cl)c2)C(=O)O[C@@H]1C(N)=O", "growth": "66.7% (inactive)"}
{"smiles": "COc1ccc(-c2cc(-c3cccnc3)nc3sc4c(Cl)nnnc4c23)cc1OC", "growth": "80.1% (inactive)"}
{"smiles": "COc1ccc(CCN2C(=O)CCSC2=S)cc1", "growth": "10.7% (inactive)"}
{"smiles": "CCSc1nc(-c2ccco2)n2nc(-c3ccco3)cc2n1", "growth": "-67.7% (active)"}
{"smiles": "CCOC(=O)C/C(=N\\Nc1cc(=O)[nH]c2ccc(C)cc12)C(=O)OCC", "growth": "91.1% (inactive)"}
{"smiles": "CCN1CCN(CCOc2ccc(CNc3ccc4nc(CCC5CCCCC5)[nH]c4c3)cc2)CC1", "growth": "35% (inactive)"}
{"smiles": "Fc1ccc2[nH]cc(-c3nc(-c4ccsc4)cs3)c2c1", "growth": "69.6% (inactive)"}
{"smiles": "Clc1ccc(Nc2ncnc3c2sc2ncccc23)c(Cl)c1", "growth": "22.2% (inactive)"}
{"smiles": "CCOc1ccc(NC(=O)Nc2ccc(OCC)cc2)cc1", "growth": "106% (inactive)"}
{"smiles": "CN(C)CCOc1ccc(/C(=C(/CCCl)c2ccccc2)c2ccccc2)cc1", "growth": "-57.1% (active)"}
{"smiles": "COc1ccc(S(=O)(=O)N2CCOCC2)cc1NC(=O)c1[nH]c(C)c2c1CCCCC2=O", "growth": "105% (inactive) and 47.2% (inactive)"}
{"smiles": "COc1cc(NC(=O)COc2ccccc2)c(C(N)=O)cc1OC", "growth": "17.7% (inactive)"}
{"smiles": "N#C/C(=C\\NC(=S)N=Nc1c(O)[nH]c2ccccc12)c1nc2ccccc2s1", "growth": "79.8% (inactive)"}
{"smiles": "CCN(CC)CC#CCOC(=O)[C@]1(C)CCC[C@]2(C)[C@H]3C[C@H]4C(C(C)C)=C[C@]3(CC[C@H]21)[C@@H]1C(=O)CCC(=O)[C@@H]14", "growth": "11% (inactive)"}
